AmpC detergent – qHTS Inhibitors of AmpC Beta-Lactamase (assay with detergent). P00811. AmpC hydrolysis of nitrocefin, absorbance 480 nm, 0.01% Triton. Potency, µM (series often up to 114 µM), without a hit: at the top dose activity change, negative = inhibition, usual class: inhibitors. 370,000 tested, 0.041% active. AID 485294, 2010;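 further: 0% = no-compound wells and -100% = no-enzyme wells; nearly all actives have a fitted effect of over 25% in size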
Target sequence (P00811 whole entry, looked up): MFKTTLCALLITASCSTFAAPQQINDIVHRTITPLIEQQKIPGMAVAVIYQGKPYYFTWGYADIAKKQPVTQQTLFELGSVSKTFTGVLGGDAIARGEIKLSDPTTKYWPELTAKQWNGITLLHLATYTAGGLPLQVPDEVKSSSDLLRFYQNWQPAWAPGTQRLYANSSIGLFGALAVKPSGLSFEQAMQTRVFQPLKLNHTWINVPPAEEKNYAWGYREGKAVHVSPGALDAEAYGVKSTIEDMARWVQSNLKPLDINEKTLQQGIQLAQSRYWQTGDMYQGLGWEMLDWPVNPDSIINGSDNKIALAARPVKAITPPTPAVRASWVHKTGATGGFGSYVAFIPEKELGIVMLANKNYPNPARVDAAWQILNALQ
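20 mM phosphate pH 7.0 + 0.01% (detergent screen) or 0.0001% Triton X-100; 5.3 nM AmpC reagent; cpd preinc 15 min RT; nitrocefin (800 uM stock) to start; A480 q20 s × 4 min; Activity was normalised to no-enzyme and no-compound control wells.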
Vaccinia Venus – qHTS for Stage-Specific Inhibitors of Vaccinia Orthopoxvirus: Venus Reporter Primary qHTS; 330,000 tested, 0.46% active; Vaccinia virus Venus reporter expression, fluorescence; Potency, µM (titrated, usually from 36.5 µM), for inactives: at the highest dose activity change, negative = inhibition, most hits filed as inhibitors; AID 720580, 2013; calls by dose curve; tested in A549 cells; further: nearly all actives have a fitted effect of over 30% in size
VACV mCherry inh – qHTS for Stage-Specific Inhibitors of Vaccinia Orthopoxvirus: mCherry Reporter Primary qHTS; Vaccinia virus mCherry reporter infection, fluorescence; Potency, µM (highest dose often 36.5 µM), without a hit: at the top dose activity change, negative = inhibition, actives largely listed as inhibitors; 310,000 tested, 0.63% active; AID 720579, 2013; calls by dose curve; tested in A549 cells; further: nearly all actives have a fitted effect of over 35% in size
AmpC no deterg – qHTS Inhibitors of AmpC Beta-Lactamase (assay without detergent); AID 485341, 2010; Potency, µM (top dose mostly 57.1 µM), inactives show at the top dose activity change, negative = inhibition, most hits filed as inhibitors; P00811; AmpC nitrocefin hydrolysis, absorbance 480 nm, 0.0001% Triton; 330,000 tested, 0.52% active;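 further: plate controls were no compound for no effect and no enzyme for full effect; nearly all actives have a fitted effect of over 20% in size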
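AmpC (5.3 nM in the dispensed reagent) in 20 mM phosphate pH 7.0 with 0.01% (detergent screen) or 0.0001% Triton X-100 was preincubated with compounds for 15 min at room temperature. Nitrocefin was then added from an 800 uM solution, and hydrolysis was followed at 480 nm.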
The depositor's hits bear a star; i = inactive; ? = inconclusive; / = not tested or not shown. Hits are enriched below; roughly 1.1% of the tested compounds scored in any of these assays. Unless noted, the call rests on the fitted dose curve; in most records, active means well fitted curve in the direction sought with a large enough effect; inconclusive means small, poorly fitted or top-dose-only effect, or another doubt; inactive means no such curve, though single readings can be large; an effect the other way counts as inactive or inconclusive. Unless noted, on the % scale 0 is the no-effect control and ±100 the full control effect; potency means the concentration at half of the fitted maximal effect.

SMILES | AmpC detergent | Vaccinia Venus | VACV mCherry inh | AmpC no deterg
O=C(Nc1ccc(Cl)cc1)N1CCN(c2ccc3nnc(-c4ccccc4)n3n2)CC1 | 12% | ? | 10µM* | /
O=C(Cn1cc2ccccc2n1)N1CCOc2ccc(C(O)C3CCCCC3)cc2C1 (stereo unspecified) | / | -8% | -21% | /
C#CC[N+](C)(C)CCCCCCCCC | ? | ? | 11µM* | 15%
Cc1nnc(SCC(=O)Nc2nc(-c3ccc(F)cc3)cs2)[nH]c1=O | 6% | ? | 13µM* | -28%
O=S(=O)(Nc1cccc(-c2ccc(N3CCCCCC3)nn2)c1)c1ccccc1Cl | -11% | / | / | 2.5µM*
CC(C)C(NC(=O)c1ccccn1)c1nnc2n1CCN(Cc1ccc3ccccc3c1)CC2 (stereo unspecified) | / | -14% | i | /
Cc1ccnc2c(Cl)c(Cl)ccc12 | / | -25% | -7% | /
COc1cc(/C=N/NC(=O)C23CC4CC(CC(C4)C2)C3)cc(Br)c1O | 2% | -5% | -24% | 28µM*
COC(=O)c1c(NC(=O)c2ccccc2)sc2c1CC(C)(C)NC2(C)C | 7% | 0% | 17% | -22%
CCCN1CCN(CCCNC(=O)c2ccc3c(c2)sc2nc(-c4ccc(C)cc4)cn23)CC1 | 18% | ? | 7.1µM* | /
COc1ccccc1C1CC(c2c(-c3ccccc3)c3cc(Cl)ccc3[nH]c2=O)=NN1S(C)(=O)=O (stereo unspecified) | 0% | 11µM* | 11µM* | 35%
O=C(Nc1nc(-c2ccccn2)cs1)c1ccccc1-n1cnnn1 | 3% | -25% | 1.3µM* | -29%
Nc1ccc(C(=O)OCc2nc3cc4ccccc4cc3[nH]2)cc1 | -5% | 32% | 5µM* | ?
Cc1ccc(C(=O)CSc2nc(-c3ccccc3)ccc2C#N)cc1 | -12% | -6% | -3% | -31%
CCOc1ccc(C(=O)Nc2ccc3nc(SCc4ccccc4)sc3c2)cc1 | 10% | 10µM* | ? | /
O=C(C[n+]1csc2ccccc21)c1ccc(I)cc1 | / | -10% | -12% | /
CN=C(c1ccco1)n1c(=S)nc(-c2ccco2)n(C)c1=S | -7% | 13µM* | ? | -27%
CCOC(=O)C(C)/C(C)=N\Nc1ccc([N+](=O)[O-])cc1[N+](=O)[O-] (stereo unspecified) | 2% | -3% | -12% | -10%
CCOC(=O)/C(C)=C1\NC(C)(C)Cc2ccccc21 | 25µM* | / | / | ?
CC[C@H](C)[C@@H]1NC(=O)[C@H]([C@@H](C)CC)NC(=O)[C@@H](CC(C)C)NC(=O)[C@H](Cc2ccccc2)NC(=O)[C@H](Cc2ccccc2)NC(=O)[C@@H]2CCCN2C(=O)[C@@H]2CCCN2C(=O)[C@H](C(C)C)NC(=O)[C@H](CC(C)C)NC1=O | / | ? | -18% | 54%
Cc1ccc(-n2c(=O)[nH]cc(C(=O)N3CCc4ccccc43)c2=O)cc1C | ? | -3% | -7% | 10µM*
Cc1ccc(C(=O)NCCc2nnc3n2CCN(Cc2ccnc4ccccc24)CC3)c(C)c1 | / | -14% | -13% | /
COc1ccc(OC)c(/C=N/NC(=O)c2ccc(Cn3cc([N+](=O)[O-])cn3)o2)c1 | ? | 1% | -1% | 40µM*
CCc1nnc(N/N=C/c2c(Cl)cccc2Cl)n1N | -2% | -9% | -17% | 82%
O=C(CN1C(=O)NC2(CCCCC2)C1=O)Nc1cc(C(F)(F)F)ccc1N1CCCCC1 | -1% | -28% | -17% | -2%
SMILES | AmpC detergent | Vaccinia Venus | VACV mCherry inh | AmpC no deterg
CC(=O)Nc1ccc(NC(=O)CNC(=O)c2sc3ccccc3c2Cl)cc1 | -14% | 3% | i | 0%
CCN(CC)c1ccc(NC(=O)c2nc3nc(C)cc(C(F)F)n3n2)cc1 | 9% | -11% | i | 3.2µM*
CC1Nc2ncnc(N3CCN(c4ccccc4)CC3)c2N(Cc2ccc(Br)cc2)C1=O (stereo unspecified) | -5% | ? | 7.1µM* | 158%
Cc1ccc(CNCc2c(C(=O)O)n(Cc3ccccc3C)c3cc(C)ccc23)cc1 | 14% | ? | ? | /
Cn1c(SCC2CCCO2)nnc1C1CCN(Cc2ccco2)CC1 (stereo unspecified) | / | -8% | -16% | /
O=C(/C=C/c1ccc(F)cc1)NC(=S)NNC(=O)[C@H]1C[C@@H]1c1ccccc1 | -3% | / | / | 10µM*
CC1Oc2ccccc2N(CC(=O)NCCc2ccccc2)C1=O (stereo unspecified) | 40µM* | -2% | -14% | -2%
CC(C)(C)OC(=O)N[C@@H](Cc1ccccc1)c1nnc(S(=O)(=O)Cc2cccc(F)c2)o1 | 25µM* | ? | / | -56%
CN(CC(=O)NC(=O)NCc1ccccc1)Cc1ccc(Cl)cc1 | -13% | -15% | -14% | -9%
Cc1cc2c(c(-c3nc4ccccc4s3)c1)OC(CNC(=O)c1occc1C)C2 (stereo unspecified) | / | 7% | -9% | /
CC(c1ccon1)N(C)C(=O)c1cnn(-c2ncc3c(n2)-c2ccccc2CC3)c1C1CC1 (stereo unspecified) | / | -23% | -20% | /
COc1ccc(C(CCNCc2ccccc2)c2ccc(F)cc2)cc1 (stereo unspecified) | -16% | ? | ? | 1%
COc1cc(/C=C/C(=O)O)ccc1O | / | ? | 3% | /
CS(=O)(=O)c1cc([N+](=O)[O-])c(Sc2nc3ccccc3[nH]2)c([N+](=O)[O-])c1 | ? | / | / | 22µM*
Cc1ccc(C)c(OCC(=O)N(Cc2ccccc2)c2c(N)n(Cc3ccccc3)c(=O)[nH]c2=O)c1 | / | ? | 28µM* | /
O=C1c2cccnc2C(=O)N1CO | -8% | -15% | / | -5%
Cc1ccc(NC(=O)CSc2nn(-c3ccccc3)c(=S)s2)cc1S(=O)(=O)N(C)C | -19% | ? | ? | 28µM*
O=C(c1ccccc1)c1coc2ccc(O)c(CN3CCOCC3)c12 | -7% | ? | ? | -5%
COc1cccc(-c2ccnc(-n3ncc(C(=O)NCc4cccnc4)c3C3CC3)n2)c1 | / | -3% | -17% | /
O=C1OC2(c3ccccc31)c1cc(I)c(O)c(I)c1Oc1c2cc(I)c(O)c1I | 50µM* | / | / | 25µM*
CC[C@@H](C)[C@H](NC(=O)OC(C)(C)C)c1nnc(S(=O)(=O)Cc2cc(C)ccc2C)o1 | 11µM* | ? | / | ?
Cc1cc(C)n(-c2nc3ccccc3c(=O)n2OCc2ccc(F)cc2)n1 | 32µM* | -20% | / | 45%
CC(=O)Nc1sc(N/N=C/c2ccc(O)cc2)nc1-c1ccc(C)cc1 | -2% | / | / | -42%
O=C(COC(=O)/C=C/c1cccs1)Nc1nc(-c2cccc(Br)c2)cs1 | -2% | -14% | ? | 6.3µM*
Cc1ccc(S(=O)(=O)c2c(C)nn(C(C)(C)C)c2OC(=O)c2ccc(Br)o2)cc1 | 6% | 11µM* | ? | 2%
CCN(CC)S(=O)(=O)c1ccc2oc(SCC(=O)NC3CC3)nc2c1 | 7% | ? | 18µM* | -19%
C=C(C)Cn1c(C)cc(C)c(S(=O)(=O)c2ccc(C)cc2)c1=O | 5% | -13% | i | -3%
NC(=O)c1ccsc1NC(=O)CSc1ccccc1F | -4% | -8% | -2% | -45%

Compound activity deposited in PubChem by National Center for Advancing Translational Sciences (NCATS).
